Compound activity as filed in PubChem BioAssay.
Most compounds without a hit are left out; they make up all but 2.4% or so of the library.
D2 ag-1 – activates the human D2 dopamine receptor. P14416. HEK293 T-REx D2 cells, calcium flux agonist mode. activation, % at 2 µM. actives 0.53% (n = 340,000). AID 485358;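 active = activation over 3 SD above normal in the single-dose calcium agonist read, cut at about 30% in these data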; also: 0% is about no effect
Target sequence (P14416 whole entry, looked up): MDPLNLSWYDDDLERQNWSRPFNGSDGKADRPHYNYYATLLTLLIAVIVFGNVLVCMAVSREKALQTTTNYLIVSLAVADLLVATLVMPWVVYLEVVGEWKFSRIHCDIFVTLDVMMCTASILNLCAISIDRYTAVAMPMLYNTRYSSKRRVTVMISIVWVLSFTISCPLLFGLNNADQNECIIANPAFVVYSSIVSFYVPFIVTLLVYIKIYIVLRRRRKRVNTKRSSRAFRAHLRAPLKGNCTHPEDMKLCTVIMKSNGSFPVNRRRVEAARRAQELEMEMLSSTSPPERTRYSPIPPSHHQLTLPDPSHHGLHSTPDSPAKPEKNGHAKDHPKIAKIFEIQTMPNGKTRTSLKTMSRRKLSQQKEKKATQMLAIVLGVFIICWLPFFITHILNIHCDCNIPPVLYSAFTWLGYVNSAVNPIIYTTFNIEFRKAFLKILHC
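Agonism scored from kinetic calcium signal (1 read/sec, 180 s) following compound pin transfer, after a 10 s baseline. Cells: HEK293 Trex line expressing inducible D2 receptor coupled to calcium, dye-loaded after overnight culture at 30 C.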
D2 PAM-1 – potentiates the human D2 dopamine receptor allosterically; DiscoveRx D2 beta-arrestin cells, luminescence, 90 min; 100% = 57 uM dopamine signal; potentiation, % (test concentration not listed); actives 0.23% (n = 360,000); AID 624464; in the data active = potentiation above about 50%; inconclusive = mostly about 30% to 49%
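PathHunter beta-arrestin assay in DiscoveRx D2 cells. Compounds were added with an EC20 of dopamine (50 nM final) for 90 min at 37 deg C. Luminescence was read 1 h after detection reagent, with 57 uM dopamine as the EC100 control.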
D2 ag-2 – human D2 receptor agonism in beta-arrestin assay. activation, % (test concentration not listed). DiscoveRx PathHunter D2 beta-arrestin, luminescence, 90 min; 100% = 57 uM dopamine signal. actives 0.084% (n = 360,000). P14416; in the data active = activation above about 40%; inconclusive = between about 15% and that limit
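DiscoveRx PathHunter D2 beta-arrestin cells (2,100/well) attached overnight, then compound-stimulated 90 min at 37 C in HBSS/10 mM HEPES/0.1% Tween-20 buffer; beta-galactosidase complementation read by luminescence after 1 h at ambient temperature. Dopamine 57 uM final (EC100) as control.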
D2 antag – antagonizes the human D2 dopamine receptor. inhibition, % at 10 µM. HEK293 TREx D2 cells, calcium flux, dopamine EC80. P14416. actives 2% (n = 340,000); in the data active = inhibition above about 30%; inactive = below that, where a call was filed; also: 0% is about no effect
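Read-out: kinetic calcium fluorescence (1 cycle/s) in inducible HEK293 T-REx D2 cells after an EC80 dopamine addition that followed 180 s compound preincubation. Loss of the dopamine response indicates antagonism.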
D2 PAM-2 – positive allosteric modulators of human D2 dopamine receptor; HEK293 T-REx D2, calcium flux, EC20 dopamine potentiation; potentiation, % at 10 µM; actives 0.34% (n = 340,000); AID 485347;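 active = potentiation over 3 SD above the plate norm, cut at about 30% in these data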; also: 0% is about no effect
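Tetracycline-induced HEK293 T-REx cells force-coupled to calcium signalling expressed D2; compounds were pin-added after a 10 s baseline, read kinetically 180 s, then an EC20 dopamine challenge followed with a further 180 s calcium read.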
D3 ag – activates human D3 dopamine receptor beta-arrestin recruitment | shares compounds with D2 ag-1 | DiscoveRx D3 beta-arrestin cells, luminescence, 90 min | Potency, µM (highest dose often 76.9 µM), for inactives: at the highest dose activation, usual class: activators | actives 4% (n = 2,300) | AID 720506;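 also: potency is read from the fitted curve at half-maximal effect; 100% = dopamine control response; nearly all actives have a fitted effect of over 70% in size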
D2 ag-3 – D2 receptor agonism, beta-arrestin counterscreen; DiscoveRx PathHunter D2 beta-arrestin, luminescence, 90 min; response scale: percent relative to full dopamine signal; Potency, µM (doses to about 76.9 µM), for inactives: top-dose activation, actives largely listed as activators; shares compounds with D2 ag-1; actives 5.9% (n = 2,300); also: potency is read from the fitted curve at half-maximal effect; % of control where 0% means no effect; nearly all actives have a fitted effect of over 70% in size
Numbers without * were called inactive; u = inconclusive; x = no result given. Unless noted, calls follow the shape of the dose curve; as a rule, active = well fitted activation curve with a large enough effect; inconclusive = small, poorly fitted or top-dose-only effect; inactive = flat fitted curve, though single readings scatter.

SMILES	D2 ag-1	D2 PAM-1	D2 ag-2	D2 antag	D2 PAM-2	D3 ag	D2 ag-3
CCC1=Nc2ccc(Br)cc2C(c2ccccc2)N1CC(=O)OC (stereo not drawn)	-0.2	-19.7	-3.6	3.0	-21.8	x	x
OCC(O)CN1CCN(c2ccccc2)CC1 (stereo not drawn)	82.2*	-16.2	14.3	58.9*	-22.2	-5.2%	17.4%
COc1cc(NC(=O)c2cc(C3CC3)nc3c2c(C)nn3-c2ccc(C)cc2)cc(OC)c1	-0.6	x	x	x	0.2	x	x
CCOC(=O)C1CCN(Cc2cnc(NC(=O)OC)s2)CC1	60.3*	-21.5	8.3	18.3	-13.3	-2.2%	8.1%
NC[C@H](Cc1ccccc1)NCCCCC1CCCCC1	32.8*	-8.8	-1.6	-2.8	-17.8	1.7%	10.5%
COc1ccc(S(=O)(=O)N(CC(=O)NC2CC2)Cc2ccccc2)cc1	0.7	-1.0	3.5	4.9	-14.5	x	x
c1ccc(CCNCCOc2ccccc2)cc1	56.1*	-6.9	13.6	48.1*	-25.3	0.5%	11.1%
CCN(CC)S(=O)(=O)c1ccc(C)c(C)c1	-1.1	-8.9	-2.4	-14.7	-6.5	x	x
CCCCn1c(=O)n(-c2ccc(Br)cc2F)c(=O)c2c3c(sc21)CN(C(C)=O)CC3	x	x	x	x	-2.6	x	x
CCCCCC(=O)N1C[C@@H](n2cc(C3CC3)nn2)[C@H](O)C[C@@H]1c1ccc(C)cc1	x	-3.0	-12.3	x	x	x	x
CCc1ccc(NC(=O)CCS(=O)(=O)c2ccc3c(c2)n(C)c(=O)c(=O)n3C)cc1	-0.4	x	x	x	-3.1	x	x
CC1=C(c2ccc(Cl)cc2)S(=O)(=O)N=C1N1CCN(c2cccc(C)c2)C(C)C1 (stereo not drawn)	-0.7	x	x	x	9.0	x	x
CCC(C)NC(=O)C1CCN(CCCc2ccccc2)CC1 (stereo not drawn)	50.8*	-8.8	-4.1	-1.3	-17.7	-3.8%	4.6%
O=C(C1CCN(c2nnc(N3CCCC3=O)s2)CC1)N1CCN(Cc2ccc3c(c2)OCO3)CC1	57.0*	4.0	2.7	1.0	-5.1	1.5%	26.0%
Cc1ccccc1OCC(=O)Nc1ccccc1-c1ccccc1NC(=O)COc1ccccc1C	-0.2	-19.9	-3.9	-0.9	-2.7	x	x
C=CCNC(=S)NNC(=O)c1ccc(OCCC)cc1	-1.0	-7.6	-5.2	5.6	-4.0	x	x
CN(CC(=O)NNC(=O)CNC(=O)c1cccs1)S(=O)(=O)c1ccc(Cl)cc1	41.8*	-27.7	1.6	10.5	-4.4	-4.9%	4.9%
O=C(CC(=O)Nc1ccc(F)cc1F)Nc1ccc(F)cc1F	-1.7	-4.6	-0.9	22.7	-6.4	x	x
COC(=O)c1ccccc1NC(=O)CSc1nnc(-c2cccnc2)n1C	0.7	6.6	-2.5	3.8	5.2	x	x
COc1ccc(C(=O)N2CCC(N3CCN(c4ccccc4)CC3)CC2)cc1	71.2*	-25.4	11.7	57.1*	-20.3	u	u
COc1ccc(CNc2ccc3cc(S(=O)(=O)N4CCCCC4)ccc3n2)cc1	x	x	x	x	-3.2	x	x
CN(C)CCC(C(=O)c1ccccc1)c1cccnc1 (stereo not drawn)	x	-21.6	-3.8	x	x	x	x
O=[N+]([O-])c1ccc(Cl)c(CN2CCN(c3ncccn3)CC2)c1	8.5	-0.3	12.5	33.2*	-7.0	9.9%	13.4%
COc1ccc(-c2[nH]c(-c3ccc(F)cc3)nc2SCC(=O)Nc2ccc(OC)c(OC)c2)cc1	-1.5	x	x	x	-16.3	x	x
CCOc1cc(CNCCSc2nnnn2-c2ccccc2)cc(Cl)c1OC	-2.1	x	x	x	10.8	x	x
SMILES	D2 ag-1	D2 PAM-1	D2 ag-2	D2 antag	D2 PAM-2	D3 ag	D2 ag-3
Cc1ccc(Cn2c(=O)n(-c3ccc(C)c(C)c3)c(=O)c3c(C)c(C)sc32)cc1	-0.3	x	x	x	7.0	x	x
Cc1cc(Cl)ccc1C(O)c1ncc(-c2cccc(C(F)(F)F)c2)[nH]1 (stereo not drawn)	x	-7.9	6.0	x	x	x	x
COc1cc(C)nc(NCc2ccccc2)n1	0.3	-12.5	-2.3	23.1	-5.4	x	x
O=c1c2cccnc2[nH]c(=S)n1CCCN1CCN(c2ccccc2F)CC1	81.5*	-5.3	u	115.5*	-23.1	7.9%	u
Cn1c(CN2CCN(c3ccc(Cl)cc3)CC2)nc2ccccc21	0.2	-20.5	-2.3	2.5	-6.0	x	x
COC(=O)[C@@H](NC(=O)Nc1ccc(S(N)(=O)=O)cc1)C(C)C	69.1*	-9.3	-4.2	3.5	-21.8	-2.2%	0.2%
O=C(CSc1nc(-c2ccc(F)cc2)cc(C(F)(F)F)n1)NCCc1ccccc1	-0.7	x	x	x	7.5	x	x
COc1ccc(-c2noc(CC(=O)N(C)c3cc(Cl)c(OC)cc3OC)n2)cc1	0.6	x	x	x	3.6	x	x
COC(=O)c1[nH]c2cc(C)ccc2c1NC(=O)CN1CCN(C(=O)c2ccco2)CC1	x	-15.0	11.4	x	x	-6.0%	18.5%
O=C(Nc1ccccc1F)c1ccc(CN2CCN(c3ccccc3)CC2)cc1	85.1*	9.8	u	80.9*	-18.0	16.3%	17.8µM*
O/N=C1\CCCc2ccccc21	0.2	-3.4	2.4	-11.7	3.8	x	x
CCN1C(=O)/C(=C/C=C2\N(CC)c3cc(S(=O)(=O)N(C)C)ccc3N2c2ccccc2)SC1=S	15.6	-1.1	-3.9	-3.1	-0.1	-23.6%	-11.4%
CCCCC/C=C/C1=CC(=O)C[C@H](c2ccc3c(c2)OCO3)C1	0.5	-10.1	-3.2	30.8*	-3.8	-5.4%	-0.9%
Cc1ccc(NC(=O)CN2CCN(c3ccccn3)CC2)cc1S(=O)(=O)N(C)C	68.6*	8.1	58.2*	76.8*	-23.6	1.41µM*	14.1µM*
CCOC(=O)NC(=O)/C(C#N)=N\Nc1cccc(Cl)c1	6.8	-2.3	4.5	38.1*	9.3	9.2%	-1.7%
O=C(Nc1nnc(SCc2ccc(F)cc2)s1)C1CC(=O)N(c2ccc3c(c2)OCCO3)C1 (stereo not drawn)	42.6*	-2.1	-1.6	-7.8	-27.2	8.0%	-3.8%
CCc1ccccc1NC(=O)CCCN1C(=O)c2cccnc2C1=O	41.1*	-6.1	-0.4	-14.2	-16.5	-5.5%	-4.5%
Cc1ccc(C)c(C(=O)N2CCC(c3nc4c(nnn4Cc4ccccc4)c(=O)[nH]3)CC2)c1	-1.2	x	x	x	15.6	x	x
